Assay outcomes deposited in PubChem by National Center for Advancing Translational Sciences (NCATS).
In the library only some 11% were active in any assay of this set; here they are far more common.
BAZ2B block = inhibitors of human BAZ2B bromodomain | AlphaScreen BAZ2B-H3K14Ac peptide displacement | Potency, µM (top dose mostly 114 µM), for inactives: at the top dose activity change, negative = inhibition, usual class: inhibitors | 4.4% of 360,000 active | AID 504333; also: potency is read from the fitted curve at half-maximal effect; % is scaled to controls: 0 for no effect and ±100 for the full control effect; nearly all actives have a fitted effect of over 60% in size
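Multi-concentration screen (max 110 uM) measuring displacement of acetylated histone H3 peptide from BAZ2B by AlphaScreen, using 50 nM protein, 50 nM peptide and 10 ug/mL streptavidin donor plus Ni-chelate acceptor beads.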
L3MBTL1 block = blocks human L3MBTL1. Q9Y468. AID 485360. 0.66% of 230,000 active. Potency, µM (doses to about 57.1 µM), for the others: at the highest dose activity, negative = inhibition, usual class: inhibitors. AlphaScreen L3MBTL1–H3K9me1 peptide binding; also: potency is read from the fitted curve at half-maximal effect; % is scaled to controls: 0 for no effect and ±100 for the full control effect; nearly all actives have a fitted effect of over 60% in size
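Read-out is AlphaScreen signal from streptavidin donor and nickel chelate acceptor beads (10 ug/mL final each) bridging L3MBTL1 (50 nM) and biotinylated K9-monomethylated H3(1-15) peptide (75 nM), after 30 min compound exposure at room temperature.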
PI5P4K alpha inh = inhibitors of human PI5P4K alpha; PI5P4Kalpha enzyme, ADP-Glo luminescence, 60 min; hits give low values; max response, %; P48426; 1.2% of 330,000 active; active = max response of -50% or lower; inconclusive = between -30% and -50%; inactive = -30% or higher; also: value at the top dose of about 77 µM; % is scaled to controls: 0 for no effect and ±100 for the full control effect
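ADP-Glo luminescence end-point read after a 60 min room-temperature kinase reaction of PI5P4Kalpha plus substrate, initiated with ATP at 5 microM final. Buffer: 0.038 M HEPES pH 7.4, EGTA, 0.1% CHAPS, 5% DMSO.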
G9a inh = inhibitors of human histone lysine methyltransferase G9a; Q96KQ7; G9a H3K9 monomethylation, AlphaScreen, 2 h; Potency, µM (highest dose often 102 µM), for inactives: at the top dose activity, negative = inhibition, actives largely listed as inhibitors; 8.8% of 350,000 active; AID 504332; also: potency is read from the fitted curve at half-maximal effect; % is scaled to controls: 0 for no effect and ±100 for the full control effect; nearly all actives have a fitted effect of over 75% in size
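Using a bead-based AlphaScreen, monomethylated H3K9 product from 2 h room-temperature reactions (G9a 20 nM, peptide 500 nM, SAM 20 uM) was detected with 0.5 ug/mL rabbit anti-H3K9me1 antibody.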
HP1b binding inh = blocks HP1-beta chromodomain binding to methylated histone tails; P83916; Potency, µM (titrated, usually from 114 µM), for the others: at the top dose activity change, negative = inhibition, usual class: inhibitors; AlphaScreen HP1-beta / biotin-H3K9me3 peptide binding; 0.56% of 390,000 active; AID 540317; also: potency is read from the fitted curve at half-maximal effect; nearly all actives have a fitted effect of over 70% in size
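Compound inhibition of the preformed complex between 50 nM HP1-beta and 50 nM biotinylated H3K9me3 peptide was read by AlphaScreen. Buffer was PBS pH 7.4 with 0.01% Tween-20. Incubations ran 30 min at room temperature, with 10 ug/mL donor/acceptor beads.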
JMJD2A Tudor = inhibitors of human JMJD2A Tudor domain; O75164; AlphaScreen JMJD2A-Tudor / H3K4me3 peptide binding; Potency, µM (series often up to 114 µM), without a hit: at the highest dose activity change, negative = inhibition, actives largely listed as inhibitors; 4.4% of 390,000 active; AID 504339; also: potency is read from the fitted curve at half-maximal effect; % is scaled to controls: 0 for no effect and ±100 for the full control effect; nearly all actives have a fitted effect of over 50% in size
Target sequence (O75164 whole entry, looked up, the tested form may be a part): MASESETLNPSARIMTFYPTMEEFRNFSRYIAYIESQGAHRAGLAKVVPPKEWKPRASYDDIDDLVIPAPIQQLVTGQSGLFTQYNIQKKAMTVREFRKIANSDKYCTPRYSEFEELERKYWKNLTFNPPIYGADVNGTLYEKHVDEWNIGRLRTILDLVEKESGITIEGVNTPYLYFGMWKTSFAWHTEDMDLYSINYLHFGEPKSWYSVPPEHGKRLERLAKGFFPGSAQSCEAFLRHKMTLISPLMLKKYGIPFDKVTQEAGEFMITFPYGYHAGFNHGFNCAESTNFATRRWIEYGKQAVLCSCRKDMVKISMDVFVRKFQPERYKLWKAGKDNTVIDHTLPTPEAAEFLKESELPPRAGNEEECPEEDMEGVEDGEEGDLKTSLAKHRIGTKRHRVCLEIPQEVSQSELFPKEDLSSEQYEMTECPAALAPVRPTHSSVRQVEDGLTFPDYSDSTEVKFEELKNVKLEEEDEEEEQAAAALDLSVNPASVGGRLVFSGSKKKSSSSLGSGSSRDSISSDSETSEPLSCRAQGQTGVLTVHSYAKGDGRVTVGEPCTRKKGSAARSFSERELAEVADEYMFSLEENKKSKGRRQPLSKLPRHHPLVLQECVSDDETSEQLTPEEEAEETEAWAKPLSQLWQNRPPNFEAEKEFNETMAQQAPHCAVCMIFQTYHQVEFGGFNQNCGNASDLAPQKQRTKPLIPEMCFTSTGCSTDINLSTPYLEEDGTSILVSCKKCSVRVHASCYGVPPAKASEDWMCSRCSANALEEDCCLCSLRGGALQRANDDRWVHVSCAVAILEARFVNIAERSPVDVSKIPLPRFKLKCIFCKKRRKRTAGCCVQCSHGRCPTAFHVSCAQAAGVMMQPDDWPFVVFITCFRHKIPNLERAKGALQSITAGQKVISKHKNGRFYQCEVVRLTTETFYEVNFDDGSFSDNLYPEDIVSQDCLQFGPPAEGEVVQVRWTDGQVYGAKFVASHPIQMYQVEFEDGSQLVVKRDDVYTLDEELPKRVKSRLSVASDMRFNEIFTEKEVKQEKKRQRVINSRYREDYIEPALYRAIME
Active calls of the source: *; ? = inconclusive; . = no result shown; [ ] = remark or other dose. Unless noted, calls follow the shape of the dose curve; as a rule, active = well fitted inhibition curve with a large enough effect; inconclusive = small, poorly fitted or top-dose-only effect; inactive = no such curve, though single readings can be large or run the other way.

SMILES	BAZ2B block	L3MBTL1 block	PI5P4K alpha inh	G9a inh	HP1b binding inh	JMJD2A Tudor
Cc1nc2sccn2c1-c1csc(NCc2ccccc2)n1	?	-8%	.	?	?	63µM*
O=S(=O)(O)c1cccc2cccc(Nc3ccccc3)c12	.	.	?	.	16%	50µM*
CCc1nnc(NC(=O)c2nc(S(=O)(=O)Cc3ccccc3)ncc2Cl)s1	?	.	?	28µM*	18%[57 µM]	7.9µM*
Cc1ccccc1Nc1cc(C)c2c(O)cccc2n1	?	-10%	3	?	15%	?
O=C(N/N=C(\c1ccccc1)c1cccnc1)c1ccc(O)cc1	-15%	.	6	2%	51%	-18%
COC(=O)Cc1c(C)c2cc3c(c(C)c2oc1=O)OCN(CCc1ccc(F)cc1)C3	-4%	.	.	3%[59 µM]	23%	-15%
COc1ccc(C2C=C(c3ccc(C)c(C)c3)Nc3ncnn32)c(OC)c1OC (stereo unspecified)	-24%	1%	-6	50µM*	47%	-27%
CCOc1ccc(C(=O)NC2CCCCCCC2)cc1	.	.	7	.	28%	12%
Cc1cc2c(c(=O)n1C1CC1)C(c1cccc(Cl)c1)C(C#N)=C(N)O2 (stereo unspecified)	-4%	2%	-2	-35%	50%	-12%
Cc1ccc(S(=O)(=O)Nc2ccc(O)c(Sc3ncn[nH]3)c2)cc1	-16%	-2%	4	?	-4%	-19%
Cc1ccc(OCC(=O)Nc2ccc(S(=O)(=O)Nc3ncccn3)cc2)c(C(C)(C)C)c1	-4%	.	.	14µM*	33%	-10%
Cn1c(=O)c2c(nc(NC(Cc3ccccc3)C(=O)O)n2Cc2ccccc2)n(C)c1=O (stereo unspecified)	?	-6%	-5	56µM*	22%	-23%
Cc1ccc(S(=O)(=O)c2nc(-c3ccccc3Cl)oc2N2CCCCCC2)cc1	?	.	.	7.1µM*	?	-33%
CCN1CCN(C2=NC(=O)/C(=C/c3ccc(C)o3)S2)CC1	?	1%	.	32µM*	-16%	-31%
O=C(NCCNCCO)C1(C(F)(F)F)CC(CCc2ccccc2)CCCO1 (stereo unspecified)	.	.	.	.	1%	-15%
O=C(NNC(=O)C12CC3CC(CC(Cl)(C3)C1)C2)c1ccncc1	-3%	1%	-5	-27%	17%	-1%
NS(=O)(=O)c1ccc(NNC(=O)c2sccc2Cl)cc1	33%	.	-1	7.1µM*	45%	3%
CC(C)CCn1c(COc2ccccc2)n[nH]c1=S	-19%	-9%	0	1.8µM*	34%	-12%
O=S(=O)(c1ccc(NC(=S)NN=C2CCCCC2)cc1)N1CCOCC1	-23%	8%	?	6.3µM*	12%	28µM*
Cn1c(SCC(=O)N/N=C/C=C/c2ccco2)nc2ccccc21	45µM*	22µM*	?	7.1µM*	-14%	?
COc1cc(C2C(=O)N(C3CCC(C)CC3)CC(=O)N2CCc2ccc(Cl)cc2)ccc1OC(C)C (stereo unspecified)	-2%	.	.	12%[59 µM]	57%	-11%
Cc1ccc(S(=O)(=O)N2CCN(C(=O)c3ccc(N4CCCC4)c([N+](=O)[O-])c3)CC2)cc1	?	.	1	-4%[12.7 µM]	-22%	?
COc1ccc(NS(=O)(=O)c2cc(N)ccc2N2CCOCC2)cc1	-15%	.	-8	16µM*	-16%	-25%
COc1cccc(-c2nccc(N(C)Cc3ccco3)n2)c1	.	.	.	5%[0.501 µM]	.	.
Cc1ccc(CNC(=O)c2ccc(N3Cc4ccccc4Oc4ncccc43)s2)cc1	-2%	.	.	11%[59 µM]	36%	-11%
COc1ccc(NC2SC(=O)N(CC(=O)O)C2=O)cc1 (stereo unspecified)	-28%	4%	-15	40µM*	8%	79µM*
CCOC(=O)c1c(C)[nH]c(C)c1S(=O)(=O)N1CCCC(C(=O)N2CCN(c3cccc(Cl)c3)CC2)C1 (stereo unspecified)	?	.	.	?	-5%	?
Cc1nc(SCC(=O)NC2CCS(=O)(=O)C2)c2c3c(sc2n1)CCCC3 (stereo unspecified)	4%	8%	9	50µM*	20%	-11%
